The text below walks through data of ChEMBL document CHEMBL3988442, “University of Dundee, Small-Polar-MMV Screening Library” (2021).

Screen size: about 48,000 compounds; about 13,000 (27%) showed an effect of 50% or more. This is one part of the list.

The assay deals with Wolbachia pipientis. Briefly: Anti-Wolbachia Cell-Based Screen. It counts as functional. Further details: scale not given: in the data most compounds retested in dose-response had high values. Particulars: 5 µM.
For the compound `CSCCCN1CCCC1c1noc(C)n1` (stereo not drawn), the “Percent Effect” value turned out to be -3.652%.

For `Cc1ccc(Nc2nccc(C3CCN(C(=O)CO)C3)n2)nc1` (stereo not drawn), the “Percent Effect” value is 147.3%.

As for `O=C(CC1CCCCC1)N1CCC(O)(C(F)(F)F)C1` (stereo not drawn), the “Percent Effect” value is reported as -0.05196%. With `CS(=O)(=O)N1C[C@H](C(=O)Nc2cccnc2)C[C@H]2OCC[C@H]21.O=C(O)C(F)(F)F` the figure was -10.82%.

With `CCCc1nc(C)cc(N2CCC3(CCC(=O)N(CCO)C3)CC2)n1`, the “Percent Effect” value worked out at 3.34%. As for `Cc1cc(C)c(CNC(=O)NCC(O)c2cccc(F)c2)c(=O)[nH]1` (stereo not drawn), the “Percent Effect” value is listed as 0.6677%. `Cc1cc(CN2CC[C@H]3[C@H]2CCN3CC(=O)N(C)C)oc1C.O=C(O)C(F)(F)F.O=C(O)C(F)(F)F`: the “Percent Effect” value came out at -40.85%.

Regarding `CCC(=O)N(CCC(=O)O)Cc1ccc(F)c(F)c1`, the “Percent Effect” value worked out at 121.4%. The result for `CCCc1nnnn1Cc1cn2c(C)cccc2n1` reads -18.43%; that for `COCCC(=O)N1CCC(c2noc3nc(C)cc(C(F)(F)F)c23)CC1`, 3.825%; that for `COCc1noc(-c2ccc(N3CCCC3c3nccs3)nc2)n1` (stereo not drawn), 1.711%. As for `Cc1cc(NC(=O)NCC2CCOC2)no1` (stereo not drawn), the “Percent Effect” value was -3.66%. With `CCOCC(=O)N(Cc1ccco1)c1ccc(OC)c(F)c1` the figure was -17.42%. In the case of `Cn1ccnc1NC[C@@H]1CCC[C@@H]2CN(CC3CC3)C[C@@H]21.O=C(O)C(F)(F)F`, the “Percent Effect” value worked out at 12.38%. For `CN1CCN(Cc2cnc3n2CCN(Cc2cccnc2)CC3)CC1.O=C(O)C(F)(F)F.O=C(O)C(F)(F)F.O=C(O)C(F)(F)F`, the “Percent Effect” value was 102.7%.

For the compound `CCC[C@H]1CN(CCS(C)(=O)=O)C[C@@H]1NC(=O)c1ccn(C)n1`, the “Percent Effect” value is listed as -3.531%. For the compound `CCOCC(=O)N1C[C@@H]2COC[C@]2(c2nc(C)no2)C1`, the “Percent Effect” value amounted to 107.1%. On to `Cc1nnc2ccc(N3CCC4(CCOC4)C3)nn12` (stereo not drawn), for which the “Percent Effect” value is recorded as -16.97%.

`CC(c1cccnc1)N1CCN(CCCC#N)CC1` (stereo not drawn): the “Percent Effect” value is recorded as -7.077%. The result for `O=C(CCOc1ccc(F)cc1)N1CCCC1Cn1cccn1` (stereo not drawn) reads 126.4%; that for `CN(C)C(=O)c1noc2c1CN(C(=O)CCC1CCCCN1C)CC2` (stereo not drawn), 11.84%; that for `O=C(C1COCCO1)N1CCN(CC(F)(F)F)c2ccccc21` (stereo not drawn), 122.9%. The result for `CN1CC2(CCN(CC3CC3)CC2)COc2ccccc2S1(=O)=O.O=C(O)C(F)(F)F` reads 105.1%; that for `CCC(CC)NC(=O)c1cccnc1-n1cccn1`, 10.93%; that for `COCc1noc(CCNC(=O)c2cc(C)c(C)[nH]c2=O)n1`, 20.99%.

Take `O=C(c1cn(-c2ccccc2Cl)nn1)N1CCCSCC1`: the “Percent Effect” value is 0.4154%. With `Br.O=C(O)c1csc(NCCc2ccccc2)n1` the figure was 93.16%; with `COc1ccccc1OCc1nc(C(C)C)no1`, -14.46%; with `CCN(CC(=O)Nc1c(C)nn(C)c1C)CC(O)c1ccc(C)cc1` (stereo not drawn), 2.184%. As to `CCCSCC(=O)N1CCC2(CC1)CC(c1ccccc1)CN(C)C2` (stereo not drawn), the “Percent Effect” value is on record as -4.07%.

For `O=C(CN1CCCC1Cn1cncn1)Nc1cccnc1` (stereo not drawn), the “Percent Effect” value is -2.58%. The result for `O=C(c1cnc2n1CCCC2)N1CCCC1` reads 17.49%; that for `CCOC(=O)NCc1nn(CCN2CCCC2)c(=O)c2ccccc12`, 108%; that for `Cc1cc(-n2cncn2)ccc1C(=O)N(CC(F)(F)F)C(C)C`, -3.659%. With `CCN1CCCC(C)(C(=O)NCc2nncn2CCc2ccccc2)C1` (stereo not drawn) the figure was 118.3%; with `Cc1nc(C)n(CC2CN(Cc3cc(C#N)ccc3F)CCO2)n1` (stereo not drawn), 105.5%; with `CCc1noc(C)c1C(=O)N1CCCC1Cn1cc(C)cn1` (stereo not drawn), 5.124%. On to `CC(=O)N(Cc1ncc(C)o1)C1CCN(Cc2cccc(C#N)c2)C1` (stereo not drawn), for which the “Percent Effect” value is given as -1.585%. The result for `CCc1ccccc1OCCN1CC[C@@]2(O)CCNC[C@H]2C1` reads 3.949%. With `O=C(Cc1cc(F)cc(Cl)c1)N[C@@H]1CCNC[C@H]1O` the figure was -5.906%; with `O=C(O)C(F)(F)F.O=C(O)C(F)(F)F.c1ccc(CN2CCC3(CC2)CC(Oc2cccnc2)C3)nc1`, -13.53%. The result for `CCOC[C@]12COC[C@H]1CN(Cc1ccc3c(c1)OCO3)C2.O=C(O)C(F)(F)F` reads 94.03%; that for `CC(=O)Nc1nc(C(=O)N2CCCC(n3nc(C)cc3C)C2)cs1` (stereo not drawn), -2.313%; that for `O=C(Nc1cccnc1)[C@H]1CO[C@H]2CCN(c3ncc(F)cn3)C[C@H]2C1.O=C(O)C(F)(F)F.O=C(O)C(F)(F)F`, -5.908%. As to `COc1ccsc1C(=O)N1CCCC1c1c(C)nn(C)c1OC` (stereo not drawn), the “Percent Effect” value is -20.58%.

With `CCC(CO)NC(=O)Nc1cc(F)ccc1Br` (stereo not drawn), the “Percent Effect” value came out at 7.156%.

As to `CC(CO)(NC(=O)Nc1nnc(C(F)F)s1)C1CC1` (stereo not drawn), the “Percent Effect” value came out at -2.731%. With `Cc1noc(C)c1CN(C)C(=O)CCOc1ccc(Cl)cc1` the figure was 13.27%. On to `O=c1[nH]c2nc(NC3CC3)ncc2c(=O)n1-c1ccc(F)cc1`, for which the “Percent Effect” value is listed as 8.247%.

Regarding `CNC(=O)c1cccc(NC(=O)Cn2nc(-c3cccs3)oc2=O)c1`, the “Percent Effect” value is listed as -3.203%. The result for `O=C(CNC(=O)c1cnc2ccccc2c1O)NCCCn1ccnc1` reads 9.933%; that for `COCCN1CCc2cc(C(=O)O)c(NCC3CC3)nc2CC1.O=C(O)C(F)(F)F.O=C(O)C(F)(F)F`, 96.69%; that for `CNC(=O)C1CN(c2ccc(F)cc2)CCN1.Cl` (stereo not drawn), 158.3%. Turning to `Cn1ccnc1C(=O)NCc1cc(=O)n2c(n1)CN(CC1CC1)CCC2`, the “Percent Effect” value is -4.321%.

As to `Cc1cccc(CN2C(=O)CCC23CCN(Cc2ccoc2)CC3)n1`, the “Percent Effect” value is 102.5%.

In the case of `CCN(CC)CCn1cnc(-c2ccccc2)c1-c1cnn(CC)c1`, the “Percent Effect” value is 8.592%. For `O=C(C[S+]([O-])C1CCCC1)NCCOc1cccc(Cl)c1` (stereo not drawn), the “Percent Effect” value is recorded as -1.497%. With `CC(=O)c1ccc(C(=O)NCc2ccnc(N(C)C)n2)cc1` the figure was -2.815%; with `COCc1ncn2c1CN(C(=O)c1ccco1)CC2`, 113.2%; with `CC(NC(=O)NCC1(N2CCCCC2)CCCCC1)c1nncn1C` (stereo not drawn), 3.494%.

For `COc1cc(NCCNC(=O)c2cscc2C)cc(OC)c1`, the “Percent Effect” value was -3.159%. The result for `Cn1cc(C(=O)N2CCOc3cc(F)ccc32)ccc1=O` reads -3.875%; that for `CCn1cc2c(n1)CN(Cc1ccc(F)cc1)CC2COCC1CC1.O=C(O)C(F)(F)F` (stereo not drawn), -4.171%; that for `Cc1ccccc1Oc1ncccc1CNS(=O)(=O)N(C)C`, -17.53%.

Regarding `O=C(CCN1CCCCO1)N1CC[C@H](O)[C@@H](O)C1`, the “Percent Effect” value was determined as -19.59%. The result for `CN(C)C(=O)c1nc2c(s1)CCCN2Cc1ccccc1` reads -4.503%. With `CC(C)c1cnc(N2C[C@H](CO)C[C@H](CN3CCOCC3)C2)nc1` the figure was -10.14%; with `CN(C)C1CCCN(C(=O)c2cccc(-c3ncc[nH]3)c2)CC1` (stereo not drawn), 2.392%; with `Cc1ncc(CN(C)CCO)c2cc(C(=O)c3ccc(Br)cc3)oc12.Cl`, 142.2%. Consider `Cc1ccc(-c2nnc(CCC(=O)NCc3cn(C)nc3C)o2)s1`, for which the “Percent Effect” value is given as -9.163%. With `CC(C)(CO)CCCNC(=O)NC1(c2cccc(F)c2)CC1` the figure was 104.1%. `OC(CN1CCOCC1)c1cc(Cl)ccc1Cl` (stereo not drawn): the “Percent Effect” value is listed as 1.615%. `CCCc1noc(CCC(=O)Nc2cc(C(F)(F)F)c[nH]c2=O)n1`: the “Percent Effect” value is given as -8.892%.

`Cc1cnn(CC2CCCN2C(=O)c2ccc(C(N)=O)cn2)c1` (stereo not drawn): the “Percent Effect” value was found to be -6.228%. As for `CS(=O)(=O)N1CCCC12CCCN(C(=O)c1cc(F)cc(F)c1)C2` (stereo not drawn), the “Percent Effect” value came to 3.882%. With `O=C(Cc1ccccc1)N1CC[C@@H]2CNS(=O)(=O)[C@@H]2CC1` the figure was -4.028%; with `CC(C)Cc1nc(CS(=O)(=O)C(C)C(=O)N2CCOCC2)no1` (stereo not drawn), 1.312%.

`c1ccc(-c2nccc(CNC3CCc4ncnn4C3)n2)cc1` (stereo not drawn): the “Percent Effect” value is given as 120.1%. With `Cc1cc(CN(C)C(=O)C(c2cccnc2)N2CCOCC2)n[nH]1` (stereo not drawn) the figure was -3.091%; with `Cc1ccc(CN2CCC3(CC2)CN(C(=O)c2cnccn2)CCO3)o1.O=C(O)C(F)(F)F`, 98.59%; with `Cn1cc(C(=O)NC2CCN(C(=O)NCC3CCSCC3)CC2)cn1`, -0.1776%. `CNC(=O)[C@H]1C[C@H]2OCC[C@H]2N(Cc2ccc(C)o2)C1.O=C(O)C(F)(F)F`: the “Percent Effect” value is -19.44%. The result for `Cc1cc(C)n(C2CCCN(C(=O)COCC(F)(F)F)C2)n1` (stereo not drawn) reads -14.38%; that for `Cc1csc(CN2CCC3(CC2)COC(COc2ccccn2)C3)n1` (stereo not drawn), 106.5%. With `O=C(CSc1ccc2c(c1)OCCO2)NS(=O)(=O)c1cc(F)ccc1F` the figure was -16.91%; with `CC(C)CCC(=O)NCCc1ccn(-c2ccccc2)n1`, 127.8%. The result for `CCc1[nH]c2c(CNc3cncc(C(=O)N(C)C)n3)cc(F)cc2c1C` reads -5.745%; that for `CC1CCCN(c2ccc(C(N)=O)cc2NC(=O)CC2=CCNCC2)C1` (stereo not drawn), 16.61%; that for `COCCN(CC(C)C)c1cc(C)ncn1`, 0.855%. Take `CC(C)Sc1ncccc1C(=O)NCc1ccc(CS(C)(=O)=O)cc1`: the “Percent Effect” value is recorded as 3.251%.

With `Cc1noc(COCC(=O)Nc2cc(C)c(Br)cn2)n1`, the “Percent Effect” value was determined as -3.051%.

`O[C@@H]1CCN(c2ccc3c(Cl)ccnc3c2F)C1`: the “Percent Effect” value is on record as -13.88%.

Regarding `Cc1nc(CNCC2COCc3c(-c4ccoc4)nnn3C2)cs1` (stereo not drawn), the “Percent Effect” value is on record as -8.682%.

For `Cc1nc(C)n(CC2CCCCN2CCS(C)(=O)=O)n1` (stereo not drawn), the “Percent Effect” value is -3.909%. As to `COCCCN(Cc1cnc(-c2ccccn2)nc1)C1CCN(C)CC1`, the “Percent Effect” value was determined as 120.4%. With `COc1ccccc1[C@@H]1CN(Cc2cnn(C)c2C)C[C@H]1C(=O)O` the figure was -12.3%; with `CC(O)CN1CCC(=O)N(Cc2ccccc2)Cc2ccccc21` (stereo not drawn), 125.3%.

For `COc1ccccc1C(O)Cn1cc(C(=O)NCc2ccco2)nn1` (stereo not drawn), the “Percent Effect” value is -0.6679%.
